In PubChem BioAssay:
The source made the active and inactive calls. How the calls were made is not given here.

Each compound was assayed against Pantothenate synthetase (Mycobacterium tuberculosis (strain ATCC 25618 / H37Rv)) (UniProt P9WIL5) (assay: Coupled enzyme confirmation of inhibitors against recombinant Mtb PanC (AID 375;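 further: 0% = full reaction with vehicle and 100% = no enzyme background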)). Conditions: coupled enzyme assay; at 10 µM, active compounds read high.
Chain of Pantothenate synthetase (Mycobacterium tuberculosis (strain ATCC 25618 / H37Rv)) (P9WIL5 whole entry, looked up): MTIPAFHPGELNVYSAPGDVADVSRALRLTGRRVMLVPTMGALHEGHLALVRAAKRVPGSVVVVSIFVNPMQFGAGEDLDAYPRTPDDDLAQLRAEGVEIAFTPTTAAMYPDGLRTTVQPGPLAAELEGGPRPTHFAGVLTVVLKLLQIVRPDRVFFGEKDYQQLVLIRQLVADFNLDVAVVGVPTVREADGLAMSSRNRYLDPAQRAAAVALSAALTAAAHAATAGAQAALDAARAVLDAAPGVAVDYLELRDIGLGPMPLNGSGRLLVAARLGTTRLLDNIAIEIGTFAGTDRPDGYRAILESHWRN

SMILES	inhibition
O=C(CCn1c(=O)c2sccc2n(CC(=O)NCc2ccco2)c1=O)NCc1ccccc1	3% (inactive)
COc1ccc2c(c1OC)C(=O)OC2Nn1cncn1 (stereo not given)	2% (inactive)
COc1ccc(C2c3sc(=O)[nH]c3SC3C4CCC(C4)C23)cc1 (stereo not given)	7% (inactive)
O=C(Nc1ccccc1Cl)c1c(F)c(F)c(F)c(F)c1F	6% (inactive)
O=c1[nH]c(SCc2cc(=O)n3ccccc3n2)nc2c1CCC2	4% (inactive)
CC(C)OC(=O)CSc1nnc(-c2ccco2)n1N	0% (inactive)
COc1ccc(OC)c(C2=Nn3c(nnc3C3CCCCC3)SC2)c1	0% (inactive)
COc1ccc(NC(=O)CSC2=C(C#N)C(c3ccco3)C3=C(CCCC3=O)N2)c(OC)c1 (stereo not given)	16% (inactive)
CC(C)(C)OC(=O)N1CCC(C(=O)N2CCCCCC2)CC1	5% (inactive)
CCOC(=O)Cn1c(CN2CCOCC2)nc2c1c(=O)[nH]c(=O)n2C	0% (inactive)
CN1CCCC(OC(=O)c2ccc3c(c2)OCCO3)C1 (stereo not given)	0% (inactive)
O=C(c1ccc(S(=O)(=O)N2CCC(c3nc4ccccc4s3)CC2)cc1)N1CCOCC1	0% (inactive)
COc1ccccc1NC(=O)CSC1CC(=O)N(c2ccc3c(c2)OCO3)C1=O (stereo not given)	0% (inactive)
COCCN(Cc1cc2cccc(C)c2[nH]c1=O)C(=O)c1ccccc1	0% (inactive)
O=C(c1ccc(F)cc1)C1CCN(CCn2c(=O)[nH]c3ccccc3c2=O)CC1	0% (inactive)
CCCNC(=O)c1cc(-c2ccco2)on1	2% (inactive)
COCCN1C(=O)C(=O)/C(=C(/O)c2cccc(S(=O)(=O)N(C)C)c2)C12C(=O)N(C)c1ccccc12 (stereo not given)	8% (inactive)
COc1ccccc1C(=O)Nc1c2c(nn1-c1cccc(C)c1C)CS(=O)(=O)C2	7% (inactive)
CN(Cc1ccccc1)C(=O)c1cc(-c2ccc(Br)cc2)on1	0% (inactive)
COc1c(C(=O)Nc2c(C)n(C)n(-c3ccccc3)c2=O)ccc2ccccc12	0% (inactive)

SMILES	inhibition
CCCCc1oc2ccccc2c1C(=O)c1cc(I)c(OCCN(CC)CC)c(I)c1	8% (inactive)
CCOC(=O)c1c(NC(=O)Cn2c(=O)oc3ccccc32)oc(C)c1C(C)=O	0% (inactive)
c1ccc(CCNc2ccc3nncn3n2)cc1	2% (inactive)
O=C(c1cnccn1)N(c1ccccc1)C1(C(=O)NC2CCCC2)CCCCC1	0% (inactive)
COc1ccc(Cl)cc1N1CCN(CCNC(=O)Nc2ccccc2C)CC1	0% (inactive)
CCN(CC)S(=O)(=O)c1ccc(NC(=O)CN(c2cccc(F)c2)S(C)(=O)=O)cc1	3% (inactive)
COC(=O)c1cc(NC(=O)C2CC=CCC2C(=O)O)cc(C(=O)OC)c1 (stereo not given)	3% (inactive)
CCOc1ccc(-c2nc(C#N)c(NCc3ccc4c(c3)OCO4)o2)cc1	3% (inactive)
Cc1ccc(Cl)c(Nc2ccccc2C(=O)O)c1Cl	0% (inactive)
O=C(Nc1ccc2c(c1)OCO2)C(c1ccc(Cl)cc1)N1CCN(C(=O)c2ccco2)CC1 (stereo not given)	0% (inactive)
CC(=O)N1CCc2c(sc(NC(=O)c3ccc(S(=O)(=O)N(C)C)cc3)c2C#N)C1	0% (inactive)
COc1ccccc1NC(=O)c1ccc(COc2ccccc2OC)o1	0% (inactive)
CC(C)COc1ccc(C(=O)OCCN2CCOCC2)cc1	1% (inactive)
O=C(CSc1ccc2nnc(-c3ccccc3)n2n1)N1CCN(c2ccccc2)CC1	1% (inactive)
CN(CCNC(=O)c1ccc(N2CCCC2=O)cc1)CCc1ccccc1	0% (inactive)
N#Cc1c(N2CCOCC2)nc(N2CCCCC2)c2c1CCN(C1CCCCC1)C2	0% (inactive)
COc1ccc(N2CCN(C(c3ccccc3)c3sc4nc(C)nn4c3O)CC2)cc1 (stereo not given)	0% (inactive)
O=C(NCc1cccnc1)c1cccc(C(F)(F)F)c1	1% (inactive)
Fc1ccc(Cn2nnc(-c3ccc(CN4CCOCC4)cc3)n2)cc1	0% (inactive)
CCOC(=O)C1CCCN(C(=O)c2cc3c(-c4cccc(OC)c4)nn(C)c3s2)C1 (stereo not given)	0% (inactive)
